# From PubChem BioAssay AID1347418 (Sanford-Burnham Center for Chemical Genomics, 2020)
# About 750 (58%) of roughly 1,300 compounds were called active. The list shows a part of the results. Unmarked numbers belong to inactive results.
# Target: Sulfhydryl oxidase 1 (Homo sapiens) (UniProt O00391)
# Assay: QSOX1 enzyme inhibitors, primary screen, biochemical, ROS-Glo H2O2 luminescence, HTS (AID 1347418)
# Conditions: recombinant QSOX1, ROS-Glo H2O2 luminescence; at 12.5 µM; active compounds read high; active = any value above zero
# Sequence of Sulfhydryl oxidase 1 (Homo sapiens) (O00391 whole entry, looked up): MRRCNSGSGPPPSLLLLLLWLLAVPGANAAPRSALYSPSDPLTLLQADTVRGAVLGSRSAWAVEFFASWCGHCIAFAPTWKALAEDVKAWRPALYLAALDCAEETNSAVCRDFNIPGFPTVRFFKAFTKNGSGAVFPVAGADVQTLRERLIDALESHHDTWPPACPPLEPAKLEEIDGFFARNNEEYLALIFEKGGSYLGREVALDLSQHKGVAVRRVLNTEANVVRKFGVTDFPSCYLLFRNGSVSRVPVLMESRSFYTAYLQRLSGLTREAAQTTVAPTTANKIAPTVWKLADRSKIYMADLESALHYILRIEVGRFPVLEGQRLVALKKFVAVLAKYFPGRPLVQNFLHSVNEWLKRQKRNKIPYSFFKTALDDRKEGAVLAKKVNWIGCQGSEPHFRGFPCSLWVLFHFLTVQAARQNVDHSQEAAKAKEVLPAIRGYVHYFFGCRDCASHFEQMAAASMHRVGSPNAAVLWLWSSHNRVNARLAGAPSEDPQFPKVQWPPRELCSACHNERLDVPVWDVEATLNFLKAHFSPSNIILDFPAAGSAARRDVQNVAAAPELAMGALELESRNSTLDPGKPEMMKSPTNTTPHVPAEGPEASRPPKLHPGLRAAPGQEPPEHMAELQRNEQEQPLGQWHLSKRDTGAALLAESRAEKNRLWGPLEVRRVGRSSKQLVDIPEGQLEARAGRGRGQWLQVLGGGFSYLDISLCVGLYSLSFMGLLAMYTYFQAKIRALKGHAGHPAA
row,Compound,inhibition
1,O=[N+]([O-])c1ccc(CSc2ncnc3c2ncn3[C@@H]2O[C@H](CO)[C@H](O)C2O)cc1 (some centres undefined),-2.9%
2,Cc1cc(C)c(/C=C2\C(=O)Nc3ccccc32)[nH]1,36.3% (active)
3,CCN1CCC[C@H]1CNC(=O)c1c(O)c(Cl)cc(Cl)c1OC,2.3% (active)
4,Cc1ccc(=O)n(-c2ccccc2)c1,0.9% (active)
5,CCN(CC)CCOCCOC(=O)C1(c2ccccc2)CCCC1,6.3% (active)
6,CN1CC(O)C(O)C(O)C1CO (centres undefined),3.8% (active)
7,CC#C[C@]1(O)CC[C@H]2[C@@H]3CCC4=CC(=O)CCC4=C3[C@@H](c3ccc(N(C)C)cc3)C[C@@]21C,29.9% (active)
8,Nc1nc(O)c2nc(Br)n(C3OC4COP(=O)(O)O[C@@H]4C3O)c2n1 (some centres undefined),-4.7%
9,c1cc(CN2CCCCC2)cc(OCCCNc2nc3ccccc3s2)c1,3.8% (active)
10,CCOC(=O)C1=C[C@]2(CC)CCCN3CCc4c(n1c1ccccc41)[C@@H]32,0.9% (active)
11,N[C@H](C(=O)O)c1cc(O)cc(O)c1,-6.1%
12,N#C/C(=C\c1ccc(-c2cc(Cl)ccc2Cl)o1)C(=O)Nc1cccc2ncccc12,3.5% (active)
13,COc1ccc2[nH]cc(CCNC(C)=O)c2c1,5.6% (active)
14,O=c1cc(-c2ccccc2F)[nH]c2cc3c(cc12)OCO3,4.4% (active)
15,CN(C)c1nc(N)c(C(=O)N=C(N)N)nc1Cl,0.7% (active)
16,CN1CC(=O)N/C1=N\C(=O)Nc1cccc(Cl)c1,-0.1%
17,Nc1nc(Nc2ccccc2)nc2c1ncn2[C@@H]1O[C@H](CO)[C@H](O)C1O (some centres undefined),-2.6%
18,C=CCc1cccc(/C=N/NC(=O)CN2CCN(Cc3ccccc3)CC2)c1O,-3.2%
19,NC(=O)NO,-13.4%
20,OCc1cc(C(O)CNCCCCCCOCCCCc2ccccc2)ccc1O (centres undefined),12.5% (active)
21,CC1=C(/C=C/C(C)=C/C=C/C(C)=C/C(=O)O)C(C)(C)CCC1,2.4% (active)
22,CCN(CC)CCNC(=O)c1ccc(N)cc1,-7.4%

row,Compound,inhibition
1,Nc1c2c(nc3ccccc13)CCCC2,-3.1%
2,Nc1nc2ccc(OC(F)(F)F)cc2s1,-3.9%
3,CN1C2CCC1CC(OC(=O)C(O)c1ccccc1)C2 (centres undefined),-5.9%
4,NCC1OC(O[C@@H]2[C@H](O)C(OC3C(O)C(N)CC(N)C3OC3OC(CO)C(O)C(O)C3N)O[C@@H]2CO)C(N)C(O)C1O (some centres undefined),-3.5%
5,COc1cc(C(O)C(=O)O)ccc1O (centres undefined),1.1% (active)
6,CCO/C([O-])=N/c1c[n+](N2CCOCC2)no1,-1.5%
7,CN1C2CCC1CC(OC(c1ccccc1)c1ccccc1)C2 (centres undefined),-10.1%
8,O=C(Nc1nc2ccccc2n1CCN1CCOCC1)c1cccc([N+](=O)[O-])c1,0.4% (active)
9,C#CCN(C)Cc1ccccc1,-0.7%
10,CC(N=C(NC#N)Nc1ccncc1)C(C)(C)C (centres undefined),4.4% (active)
11,Nc1ccc(-c2nc3ccc(-c4nc5ccc(N)cc5[nH]4)cc3[nH]2)cc1,44.6% (active)
12,NS(=O)(=O)c1cc2c(cc1Cl)NC(C1CC3C=CC1C3)NS2(=O)=O (centres undefined),-0.4%
13,O=C(CCCN1CCC(O)(c2cccc(C(F)(F)F)c2)CC1)c1ccc(F)cc1,-4.6%
14,NCCNS(=O)(=O)c1cccc2c(Cl)cccc12,0.1% (active)
15,NCCCCC(=O)O,-2.5%
16,Clc1ccccc1C(c1ccccc1)(c1ccccc1)n1ccnc1,10.5% (active)
17,O=C1NCN(c2ccccc2)C12CCN(CCCC(c1ccc(F)cc1)c1ccc(F)cc1)CC2,-2.5%
18,Nn1nnc2ccccc21,0.7% (active)
19,Oc1ccc2ccccc2c1SSc1c(O)ccc2ccccc12,34.9% (active)
20,O=c1[nH]c2cc(Cl)ccc2c(O)c1-c1ccc(Oc2ccccc2)cc1,-2.9%
21,N[C@@H](CC(=O)O)C(=O)O,4.2% (active)
22,NCCCCCCCCCCN,0%

row,Compound,inhibition
1,NCCSSCCN,10.5% (active)
2,CCN1CCC[C@H]1CNC(=O)c1cc(S(N)(=O)=O)ccc1OC,-1.2%
3,O=c1[nH]c2cc([N+](=O)[O-])c([N+](=O)[O-])cc2[nH]c1=O,2.2% (active)
4,CO/N=C(\C(=O)N[C@@H]1C(=O)N2C(C(=O)O)=C(COC(C)=O)CS[C@H]12)c1csc(N)n1,-6.9%
5,Cc1ccc(N(CC2=NCCN2)c2cccc(O)c2)cc1,34.7% (active)
6,NC(=O)c1cnccn1,0.9% (active)
7,COc1cc2nc(N3CCCN(C)CC3)nc(NC3CCN(Cc4ccccc4)CC3)c2cc1OC,1.5% (active)
8,Nc1ncnc2nc(-c3ccc(N4CCOCC4)nc3)cc(-c3cccc(Br)c3)c12,10% (active)
9,CCCCNc1ccc(C(=O)OCCN(C)C)cc1,-1.8%
10,COc1cc2nc(N3CCN(C(=O)C4COc5ccccc5O4)CC3)nc(N)c2cc1OC (centres undefined),4.9% (active)
11,CC1=NS(=O)(=O)c2cc(Cl)ccc2N1,-1.4%
12,C#CCn1c(=O)c2c(ncn2C)n(C)c1=O,-0.9%
13,O=C1N(c2ccccc2)c2ccccc2C1(Cc1ccncc1)Cc1ccncc1,-3.5%
14,CCC1(O)CC2CN(CCc3c([nH]c4ccccc34)[C@@](C(=O)OC)(c3cc4c(cc3OC)N(C)C3[C@]45CCN4CC=C[C@@](CC)([C@@H](OC(C)=O)[C@]3(O)C(=O)OC)[C@H]45)C2)C1 (some centres undefined),6.7% (active)
15,OCC1NCC(O)C(O)C1O (centres undefined),0.3% (active)
16,O=C1NC(=O)c2cc(Nc3ccccc3)c(Nc3ccccc3)cc21,44.9% (active)
17,NCCCCNCCCN,1.5% (active)
18,CCOC(=O)c1cnc2c(cnn2CC)c1NN=C(C)C,0.7% (active)
19,O=C(O)C1CN(CCCP(=O)(O)O)CCN1 (centres undefined),2.1% (active)
20,Clc1ccc(C(c2ccccc2Cl)C(Cl)Cl)cc1 (centres undefined),22.6% (active)
